Experimental data taken from PubChem BioAssay AID504332 (National Center for Advancing Translational Sciences (NCATS), 2011).
Out of some 350,000 compounds screened, about 31,000 (8.9%) were called active. About 15% were inconclusive and are not listed. Shown is part of a subset that was picked to be rich in actives. Where a call stands in place of a potency, no number is given. A number with no mark means an inactive call. Calls come from the whole dose curve; as a rule, active = well fitted inhibition curve with a large enough effect; inconclusive = small, poorly fitted or top-dose-only effect; inactive = no such curve, though single readings can be large or run the other way.

target: Histone-lysine N-methyltransferase EHMT2 (Homo sapiens) (UniProt Q96KQ7); assay: qHTS Assay for Inhibitors of Histone Lysine Methyltransferase G9a; conditions: G9a H3K9 monomethylation, AlphaScreen, 2 h; series mostly up to 59 µM; note: nearly all actives have a fitted effect of over 75% in size
In short: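 Using a bead-based AlphaScreen, monomethylated H3K9 product from 2 h room-temperature reactions (G9a 20 nM, peptide 500 nM, SAM 20 uM) was detected with 0.5 ug/mL rabbit anti-H3K9me1 antibody.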
Potency is the fitted concentration of half-maximal effect.

Chain of Histone-lysine N-methyltransferase EHMT2 (Homo sapiens) (Q96KQ7 913-1193 limits assumed): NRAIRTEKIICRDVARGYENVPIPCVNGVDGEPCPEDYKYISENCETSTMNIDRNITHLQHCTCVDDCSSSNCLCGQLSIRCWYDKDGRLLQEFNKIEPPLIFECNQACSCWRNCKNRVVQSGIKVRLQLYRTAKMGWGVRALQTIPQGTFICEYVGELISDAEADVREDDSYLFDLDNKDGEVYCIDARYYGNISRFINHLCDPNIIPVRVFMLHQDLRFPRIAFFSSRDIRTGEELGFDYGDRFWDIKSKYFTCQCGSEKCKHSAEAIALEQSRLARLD

SMILES	Potency	activity, negative = inhibition
Cc1ccc(S(=O)(=O)NCCC(=O)NCc2ccc(Cl)cc2)cc1C	inactive	
Cc1ccc(C)n1C(Cc1ccccc1)C(=O)O (stereo not drawn)	35.5 µM (active)	
CC(=O)c1cccc(NC(=O)C2COc3ccccc3O2)c1 (stereo not drawn)	inactive	
O=c1cc(CO)oc(C(Nc2cccc([N+](=O)[O-])c2)c2ccccn2)c1O (stereo not drawn)	0.794 µM (active)	
Cc1ccc(Nc2c(-c3ccc(C)cc3)nc3cnccn23)cc1	inactive	
Cc1cc(C)nc(NC(=O)c2cccc([N+](=O)[O-])c2)c1	inactive	
Cc1cccnc1NC(=O)CSc1nnc(COc2ccc(C(C)C)cc2)n1C	inactive	
COc1ccc(OCCNC(=O)c2cc(C3CC3)nc3c2cnn3C(C)C)cc1	inactive	
Cc1cc(=O)n2nc(N3CCCC(C(=O)NCCC4=CCCCC4)C3)sc2n1 (stereo not drawn)		4.22% [at 12.7 µM]
O=C(Nc1ccccc1C(=O)N1CCOCC1)c1ccc(Cl)cc1	inactive	
Cc1cc(C(=O)N/N=C/c2ccccn2)c2ccccc2n1	12.6 µM (active)	
CS(=O)(=O)c1ccc(Cl)c(NC(=O)COC(=O)c2cccc(S(=O)(=O)N3CCCC3)c2)c1	56.2 µM (active)	
CCCCN=C1N/C(=C\c2ccco2)C(=O)N1c1ccccc1	44.7 µM (active)	
COC(=O)c1ccc(C(=O)NC2CC(C)(C)Cc3c2cnn3-c2ccc(F)cc2)nc1 (stereo not drawn)		33.1% [at 102 µM]
CCC(=O)c1ccc(OCC(O)CN2C(=O)NC(C)(C)C2=O)cc1 (stereo not drawn)	inactive	
Cc1ccc(NC(=O)Cn2c(=O)n(-c3ccccc3)c(=O)c3c4c(sc32)CCCC4)cc1	inactive	
COc1ccc(NC(=O)c2ccc3nc(C(C)C)oc3c2)cc1OC	inactive	
COc1ccc(CCn2nnnc2C(c2ccccc2)N2CCN(C)CC2)cc1OC (stereo not drawn)	70.8 µM (active)	
Nc1ccc(Nc2cc(O)c3ncccc3c2)cc1	1.58 µM (active)	
COC(=O)c1ccc2c(C(C)(C)O)c(C(C)(C)O)[nH]c2c1	inactive	
O=C(C1CCN(C2CCN(Cc3cccc4c3OCO4)CC2)CC1)N1CCOCC1	inactive	

SMILES	Potency	activity, negative = inhibition
Cc1ccc(C(=O)OCC(=O)Nc2ccc(Cl)cn2)cc1S(=O)(=O)N1CCOCC1	inactive	
CN1C(=O)c2ccccc2Sc2ccc(NC(=O)Cc3ccc(Cl)cc3)cc21	inactive	
CCOc1ccc(CNC(=O)C2CCN(c3nnc(-n4cccc4CNc4ccc(C)cc4)s3)CC2)cc1OC	inactive	
Cc1ccc(C)c(NC(=O)Cn2ccn(-c3ccc(F)cc3)c(=O)c2=O)c1	inactive	
COc1cc(C(=O)N2CCOCC2)cc(OC)c1OC	inactive	
Cn1c(=O)c2c(nc(NCCc3ccccc3)n2Cc2ccccc2Br)n(C)c1=O	inactive	
CCOc1ccccc1NC(=O)Cn1ncc2ccc([N+](=O)[O-])cc21	inactive	
COc1ccc(CC(NC(C)=O)C(=O)NC2CCN(C(=O)c3ccc(Cl)cc3)CC2)cc1 (stereo not drawn)	inactive	
Cn1cc(CNC(=O)c2ccc(OC3CCN(Cc4ccccn4)CC3)cc2)cn1	inactive	
COc1ccc(OCCC(=O)c2ccc(OC)cc2)cc1		-34.9% [at 102 µM]
CCN(CC(=O)Nc1ccc(OC)cc1)C(=O)c1ccc(Cl)c(S(=O)(=O)N2CCCC2)c1	inactive	
CC1CCCC(C)N1C(=O)CN1CCN(c2nc(-c3ccc(F)cc3)cs2)CC1 (stereo not drawn)	inactive	
NC(=O)c1c(Nc2nc3c(F)cccc3s2)sc2c1CCCC2	2.82 µM (active)	
O=C(C1CCC(Cn2c(=O)c3sccc3n(Cc3ccccc3F)c2=O)CC1)N1CCCCC1 (stereo not drawn)	inactive	
Cc1ccccc1-n1nc(SCC(=O)O)sc1=S	50.1 µM (active)	
Cc1ccc(C)c(NC(=O)COC(=O)CSc2ccccc2)c1		0.0476% [at 12.7 µM]
CCOC(=O)c1c(NC(=O)C2CCN(S(=O)(=O)c3ccc(Cl)cc3)CC2)sc2c1CCCC2	inactive	
Cc1ccc(NC(=O)Cn2cnc3nc4c(cc3c2=O)CCCC4)cc1Cl	inactive	
O=S(=O)(Nc1ccc(-c2ccc(N3CCOCC3)nn2)cc1)c1cc(Cl)ccc1Cl		-28.8% [at 2.33 µM]
CC(=O)N/N=C/c1cc2c(cc1[N+](=O)[O-])OCO2	inactive	
CC1=C(c2ccc(F)cc2)S(=O)(=O)N=C1N1CCC(C(=O)NCCc2ccccc2C)CC1	inactive	

SMILES	Potency	activity, negative = inhibition
CCCn1nc(C(=O)OCc2nc(N)nc(Nc3ccccc3C)n2)c2ccccc2c1=O		-4.37% [at 12.7 µM]
CN(Cc1cnccn1)C(=O)c1cc(COc2cccc(C(F)(F)F)c2)on1	inactive	
COc1ccc(-c2noc(CSc3nc(C)cc(=O)[nH]3)n2)cc1OC	inactive	
Cc1ccc(C)c(NS(=O)(=O)c2ccc(OCC(=O)NCc3cccnc3)cc2)c1		-5.51% [at 102 µM]
CCc1cccc(NC(=O)CN(c2ccc(C)c(C)c2)S(=O)(=O)c2ccsc2C(=O)OC)c1	inactive	
CS(=O)(=O)c1sc(C(=O)NC(=S)Nc2ccc(OC(F)(F)F)cc2)c2c1C=CCC2	50.1 µM (active)	
Cc1ccc(NNC(=O)c2c(F)cccc2Cl)cc1Cl	inactive	
CCC(CC)c1nnc(NS(=O)(=O)Cc2ccccc2)s1	5.01 µM (active)	
Cc1c(CNC2CCCCC2)c(C(=O)O)c(C)n1Cc1cccc(Cl)c1	inactive	
Cc1ccc(S(=O)(=O)N2CCN(Cc3cccc(C)c3O)CC2)cc1	inactive	
CCC(Sc1nc2n[nH]c(C)c2c(=N)n1-c1ccccc1Cl)C(=O)N(CC)CC (stereo not drawn)	inactive	
CCN1C(=O)c2ccccc2S(=O)c2ccc(C(=O)NCc3ccc(F)cc3)cc21 (stereo not drawn)	inactive	
Cc1cc(C)c(-c2n[nH]c3c2C(c2ccccc2F)N(CCO)C3=O)c(O)c1 (stereo not drawn)	inactive	
COc1ccccc1NC(=O)c1oc2ccccc2c1NC(=O)C(C)C	inactive	
CCOc1ccc(CCNC(=O)CN2C(=O)NC3(CCc4ccccc43)C2=O)cc1OCC (stereo not drawn)		-29.7% [at 102 µM]
Cc1ccc(O)c(NC(=O)c2cc(-c3ccc(F)cc3)no2)c1	8.91 µM (active)	
O=C(CSc1nc2ccccc2c(=O)n1-c1ccc(F)cc1)NC1CC1		7.18% [at 0.501 µM]
CCOC(=O)c1ccc(NC(=S)N2CCN(c3ccccn3)CC2)cc1	inactive	
Cn1c(=O)[nH]c(=O)c2c1nc(N1CCN(C(c3ccccc3)c3ccccc3)CC1)n2CCO	inactive	
Oc1ccccc1-c1nc2ccc(Cl)cn2c1Nc1ccc2c(c1)OCCO2	inactive	
CC(C)Oc1ccc(NC(=O)c2cc3ccccc3o2)cc1	inactive	
